This is a sample that favours compounds with a hit; in the whole collection about 3.3% have one here.
RE007 growth inh: less growth of the S. pombe RE007 Vpr strain. S. pombe RE007 Vpr strain, BacTiter-Glo ATP luminescence, 24 h. Potency, µM (doses to about 92.2 µM), without a hit: at the top dose activity change, negative = less growth, most hits filed as inhibitors. 360,000 compounds, 0.21% hits; active means well fitted falling curve with a large enough effect; inconclusive means small, poorly fitted or top-dose-only effect; inactive means no such curve, though single readings can be large or run the other way; further: on the % scale 0 is the no-effect control and ±100 the full control effect; nearly all actives have a fitted effect of over 50% in size
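Fission yeast strain RE007, carrying one chromosomally integrated HIV-1 vpr copy, was seeded at OD 0.01 in PMG+AL medium with 23 nL pinned compound. After 24 h at 30 °C and 99% humidity, viability was read by BacTiter-Glo luminescence.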
SARS PLpro yeast: SARS-CoV PLP inhibition in yeast | S. cerevisiae expressing SARS-CoV PLpro, growth rescue | Potency, µM (titrated, usually from 32.9 µM), for inactives: at the top dose activity, positive = growth rescue, most hits filed as activators | 330,000 compounds, 0.19% hits | AID 485353; calls by dose curve; further: 0% is about no effect; nearly all actives have a fitted effect of over 55% in size
Sm TGR block: S. mansoni TGR enzyme inhibition | AID 485364 | Potency, µM (doses to about 114 µM), for the others: at the highest dose activity change, negative = inhibition, most hits filed as inhibitors | Q962Y6 | purified TGR, DTNB reduction, TNB absorbance 405 nm | 360,000 compounds, 3% hits; further: on the % scale 0 is the no-effect control and ±100 the full control effect; nearly all actives have a fitted effect of over 60% in size
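First, TGR (20 nM dispensed) and NADPH were mixed with compound. Second, a 15 min room-temperature incubation followed. Third, further NADPH and then DTNB were added to start the reaction. Finally, TNB absorbance was monitored kinetically.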
AmpC detergent: inhibitors of E. coli AmpC beta-lactamase with detergent. Potency, µM (series often up to 114 µM), for the others: at the highest dose activity change, negative = inhibition, actives largely listed as inhibitors. P00811. 370,000 compounds, 0.041% hits. AmpC hydrolysis of nitrocefin, absorbance 480 nm, 0.01% Triton;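 further: 0% = no-compound wells and -100% = no-enzyme wells; nearly all actives have a fitted effect of over 25% in size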
Target sequence (P00811 whole entry, looked up): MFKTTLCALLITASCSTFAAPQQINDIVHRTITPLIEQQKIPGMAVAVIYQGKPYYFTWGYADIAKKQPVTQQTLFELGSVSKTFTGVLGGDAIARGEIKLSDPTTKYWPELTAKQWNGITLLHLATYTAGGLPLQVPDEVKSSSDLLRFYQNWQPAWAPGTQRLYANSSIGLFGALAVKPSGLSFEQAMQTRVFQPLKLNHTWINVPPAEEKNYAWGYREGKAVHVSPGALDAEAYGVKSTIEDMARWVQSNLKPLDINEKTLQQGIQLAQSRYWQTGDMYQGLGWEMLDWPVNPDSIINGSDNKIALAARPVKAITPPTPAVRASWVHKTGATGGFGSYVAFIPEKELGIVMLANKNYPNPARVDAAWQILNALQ
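AmpC (5.3 nM in the dispensed reagent) in 20 mM phosphate pH 7.0 with 0.01% (detergent screen) or 0.0001% Triton X-100 was preincubated with compounds for 15 min at room temperature. Nitrocefin was then added from an 800 uM solution, and hydrolysis was followed at 480 nm.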
AmpC no deterg: AmpC beta-lactamase inhibition without detergent; P00811; AmpC nitrocefin hydrolysis, absorbance 480 nm, 0.0001% Triton; Potency, µM (series often up to 57.1 µM), without a hit: at the highest dose activity change, negative = inhibition, most hits filed as inhibitors; 330,000 compounds, 0.52% hits; AID 485341;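 further: plate controls were no compound for no effect and no enzyme for full effect; nearly all actives have a fitted effect of over 20% in size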
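20 mM phosphate pH 7.0 + 0.01% (detergent screen) or 0.0001% Triton X-100; 5.3 nM AmpC reagent; cpd preinc 15 min RT; nitrocefin (800 uM stock) to start; A480 q20 s × 4 min; Activity was normalised to no-enzyme and no-compound control wells.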
TbPYK inhibitor: inhibitors of Trypanosoma brucei pyruvate kinase; Q57TT1; 410,000 compounds, 0.12% hits; Potency, µM (series often up to 76.8 µM), inactives show at the top dose activity, negative = inhibition, most hits filed as inhibitors; TbPYK enzyme, Kinase-Glo Plus ATP luminescence, 45 min; further: on the % scale 0 is the no-effect control and ±100 the full control effect; nearly all actives have a fitted effect of over 50% in size
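T. brucei PYK with substrate was exposed to pin-transferred compounds across a concentration series, then started with 130 uM ADP (final). After 45 min at room temperature, Kinase-Glo Plus luminescence was read, normalized and curve-fitted.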
Starred values were filed as active, the others as inactive; ? = inconclusive; . = not tested or not shown; ! = a repeat was not active; [ ] = another dose, or the depositor's remark. Unless noted, the call rests on the fitted dose curve; in most records, active means well fitted curve in the direction sought with a large enough effect; inconclusive means small, poorly fitted or top-dose-only effect, or another doubt; inactive means no such curve, though single readings can be large; an effect the other way counts as inactive or inconclusive. Potency means the concentration at half of the fitted maximal effect.

SMILES	RE007 growth inh	SARS PLpro yeast	Sm TGR block	AmpC detergent	AmpC no deterg	TbPYK inhibitor
O=C(CNC(=O)c1cccc(F)c1)N/N=C/c1cc(Br)ccc1OC(=O)/C=C/c1ccco1	15%	-25%	?	-6%	16µM*	-1%
CCOc1ccc(NC(=O)/C=C\C(=O)N(c2ccc(C(C)C)cc2)C(C(=O)NCc2ccco2)c2ccc(F)cc2)cc1 (stereo not given)	.	.	56µM*	10%	.	6%
Cc1cnc(CNC(=O)CC2C(=O)NCCN2Cc2cccc(F)c2F)cn1 (stereo not given)	5%	0%	18µM*	4%	-2%	1%
Cc1ccc2c(C(=O)CN3CCCCC3)c(C)[nH]c2c1	-7%	1%	20µM*	-14%	-2%	4%
Cc1cc(SCC(=O)c2cccs2)nc2c(C)cccc12	1%	-5%	3%	?	-33%	6%
CCc1ccc(S(=O)(=O)Nc2cc3c(cc2C)n(C)c(=O)c(=O)n3C)cc1	.	.	-5%	0%	.	-4%
O=[N+]([O-])c1ccc(Nc2ccccc2)c2nonc12	.	-4%	?	-4%	-20%	-4%
Cc1ccc(Cc2cnc(N3C(=N)SC(c4ccccc4)C3=O)s2)cc1 (stereo not given)	.	8%	-7%	-6%	?	-5%
Cc1nn(CC(=O)Nc2ccc3c(c2)nc(CCN2CCCCC2)n3C)c(=O)c2ccccc12	6%	-6%	1%	-3%	-24%	2%
Fc1ccc(/C=C2\CCCC3=C2NC(=S)NC3c2ccc(F)cc2)cc1 (stereo not given)	.	-10%	?	-14%	14µM*	.
Cc1ccc(S(=O)(=O)Cn2nnnc2C(C)N2CCN(C(=O)c3ccco3)CC2)cc1 (stereo not given)	5%	4%	45µM*	-13%	54%	1%
CN1C(C(=O)Nc2ccccn2)C(=O)c2sc(Cl)cc2S1(=O)=O (stereo not given)	.	.	.	.	.	0%
O=C(Oc1ccc2c(=O)c(Oc3ccc4ccccc4c3)coc2c1)c1cncc(Br)c1	18%	-8%	-3%	5%	-34%	-1%
O=C1CN(CC(=O)Nc2cccc(Cl)c2Cl)c2ccccc2N1	1%	0%	50µM*	-15%	-16%[11.4 µM]	-5%
COc1ccc(/C(O)=C/C(=O)C(=O)NNC(=O)C(O)(c2ccccc2)c2ccccc2)cc1	2%	16%	15%	0%	-21%	6%
N=C1/C(=C\c2ccc(-c3ccc(C(=O)O)cc3)o2)C(=O)N=C2SC=C(c3ccccc3)N12	1%	1%	-19%	0%	-28%	-1%
COc1cccc(C(=O)CN2CCN(S(=O)(=O)c3cccc([N+](=O)[O-])c3)CC2)c1	12%	-22%	18µM*	?	-22%	5%
Cc1snnc1C(=O)NC(=S)Nc1ccccc1	-12%	0%	8.9µM*	-4%	-17%	-4%
Cc1cccn2c(Nc3ccccc3)c(-c3cccs3)nc12	.	.	-4%	12%	.	-1%
O=C1CC(SC2=NCCS2)C(=O)N1c1ccc(Br)cc1 (stereo not given)	0%	-14%	56µM*	-10%	-54%	7%
C=CC(=O)Nc1cc2c(Nc3ccc(F)c(Cl)c3)ncnc2cc1OCCCN1CCOCC1	.	.	.	.	.	-8%
c1cncc(-c2csc(NCc3ccco3)n2)c1	-14%	-12%	2%	-1%	-18%	5%
Cc1cccc(N(Cc2ccccc2)C(=O)CCl)c1	7%	-1%	14µM*	-12%	-13%	5%
O=C(O)c1cccc(Cn2c(Cl)c(/C=N/NC(=O)c3ccc(O)cc3)sc2=O)c1	-2%	0%	32µM*	3%	-20%	-8%
O=C(O)c1ccc(N/N=C/c2c[nH]c3ccccc23)cc1	-10%	-2%	-16%	4%	-16%	-17%
SMILES	RE007 growth inh	SARS PLpro yeast	Sm TGR block	AmpC detergent	AmpC no deterg	TbPYK inhibitor
COC(=O)c1cc(-c2ccc(C)cc2)c2c(=O)n(C)c(=O)n(C)c2n1	.	.	3%	18%	.	2%
C=CCn1c(SCc2nc3ccccc3nc2C)nnc1-c1ccoc1C	11%	-7%	45µM*	-4%	106%	-20%
c1ccc(-c2csc3ncnc(N4CCN(Cc5ccc6c(c5)OCO6)CC4)c23)cc1	-4%	-2%	18µM*	1%	-23%	1%
Cc1ccc(C(=O)/C=C/c2cc(Br)cc(Br)c2O)o1	-12%	-5%	1.6µM*	5%	-28%	-9%
Cc1cccc(C)c1NC(=O)CSc1nnc(-c2ccco2)c(-c2ccco2)n1	8%	0%	1.8µM*	-1%	-28%	?
O=C(O)Cc1sc(Nc2ccc(C(=O)O)cc2)nc1-c1ccccc1	.	.	?	0%	.	-8%
COC(=O)CN(C)C1CC(=O)N(c2ccc(Cl)cc2)C1=O (stereo not given)	16µM*	-36%	6.3µM*	?	-12%	1%
O=C1CN(C(=O)Cn2ncc(Cl)c(Cl)c2=O)c2ccccc2N1	6%	-7%	25µM*	6%	-13%	-7%
CCOC(=O)N1CCN(C2CC(=O)N(c3ccc(Oc4ccccc4)cc3)C2=O)CC1 (stereo not given)	-14%	-47%	-22%	-10%	163%	8%
Cc1cccc(C)c1-n1ncc(C(=O)N2CCN(c3ncccn3)CC2)c1C1CCN(C(=O)OC(C)(C)C)CC1	.	.	1%	-9%	.	-10%
COc1ccc(NC(=O)Cn2c(=O)n(-c3cc(C)cc(C)c3)c(=O)c3oc4ccccc4c32)cc1OC	.	.	-6%	-4%	.	-3%
Cc1cc(C)cc(NC(=O)c2cc(S(=O)(=O)N3CCOCC3)cn2C)c1	.	.	4%	20%	.	-1%
CC(Sc1nnc(-c2ccco2)o1)C(=O)NCCC1=CCCCC1 (stereo not given)	4%	0%	45µM*	-8%	-11%[11.4 µM]	-16%
O=C(Nc1nnc(-c2ccc3c(c2)CCCC3)o1)c1ccc(Cl)cc1Cl	-11%	-22%	4%	?	35µM*	1%
CCOC(=O)N1CCN(c2cc(=O)n(-c3ccc(Br)cc3)c(=O)[nH]2)CC1	-8%	4%	-24%	?	0.56µM*	-12%
CC(C)OC(=O)c1ccc(S(N)(=O)=O)o1	10%	6%	-9%	-15%	-11%	-4%
O=C1NCCN1CCNS(=O)(=O)c1ccccc1[N+](=O)[O-]	-3%	1%	7%	3%	-12%	-6%
COc1ccc(-c2cc3ccc(OC)cc3cn2)cc1	-17%	2%	16µM*	2%	-27%	-4%
COC(=O)c1cc2sc(Cl)cc2n1Cc1nc(-c2ccccc2F)oc1C	.	.	-6%	-5%	.	-8%

From PubChem BioAssay
